# Source: PubChem (Broad Institute)
# p53 PUMA act = mutant p53 pathway re-activators, primary screen, cell-based, SW480, luciferase, single point, HTS | hit rate 1.5% among 28,000 | activation, % at 9.98 µM | SW480 PUMA-promoter luciferase, p53 mutant reactivation; in the data active = activation above about 52%; inconclusive = no clear call, values can overlap the other calls
# Myc binder = binders of human c-Myc, primary screen, biochemical, small molecule microarray, anti-His fluorescence; hit rate 1.5% among 17,000; calls only; His-c-Myc binding;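 active = spot fluorescence over background with P-value below 7% in all four replicate spots, showing protein binding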;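 note: score is binary with 100 for all four spots passing and 0 otherwise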
# NFkB SMM = binders of NF-kB p50 subunit, primary screen, biochemical, small molecule microarray, anti-His fluorescence; Nuclear factor NF-kappa-B p105 subunit (Homo sapiens), P19838; anti-His fluorescence binding; calls only; hit rate 1.3% among 17,000; AID 624139, 2012;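 active = spot fluorescence over background significantly raised, with a chance value under 7% in all four replicate spots of the compound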;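 note: probe protein is his-tagged human p50 processed subunit at 1 µg/ml; raw spot fluorescence signals with no normalization applied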
# mut p53 SMM = binders of human mutant p53, primary screen, biochemical, small molecule microarray, anti-GST fluorescence | calls only | small molecule microarray binding | mutant tumor protein p53 (GST-tagged), Homo sapiens | hit rate 0.4% among 17,000;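 active = compounds whose four printed spots each glow above background more than chance allows, each with a p-value under 7%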
# STAT3 SMM = STAT3 binders, primary screen, biochemical, small molecule microarray, single point, set 2 | Signal transducer and activator of transcription 3 (Homo sapiens), P40763 | hit rate 0.2% among 17,000 | His-STAT3 binding, anti-His fluorescence | calls only;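 active = compounds whose four printed spots each show fluorescence over background unusually high for their array block, chance value under 7%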
# Target sequence (P40763 whole entry, looked up): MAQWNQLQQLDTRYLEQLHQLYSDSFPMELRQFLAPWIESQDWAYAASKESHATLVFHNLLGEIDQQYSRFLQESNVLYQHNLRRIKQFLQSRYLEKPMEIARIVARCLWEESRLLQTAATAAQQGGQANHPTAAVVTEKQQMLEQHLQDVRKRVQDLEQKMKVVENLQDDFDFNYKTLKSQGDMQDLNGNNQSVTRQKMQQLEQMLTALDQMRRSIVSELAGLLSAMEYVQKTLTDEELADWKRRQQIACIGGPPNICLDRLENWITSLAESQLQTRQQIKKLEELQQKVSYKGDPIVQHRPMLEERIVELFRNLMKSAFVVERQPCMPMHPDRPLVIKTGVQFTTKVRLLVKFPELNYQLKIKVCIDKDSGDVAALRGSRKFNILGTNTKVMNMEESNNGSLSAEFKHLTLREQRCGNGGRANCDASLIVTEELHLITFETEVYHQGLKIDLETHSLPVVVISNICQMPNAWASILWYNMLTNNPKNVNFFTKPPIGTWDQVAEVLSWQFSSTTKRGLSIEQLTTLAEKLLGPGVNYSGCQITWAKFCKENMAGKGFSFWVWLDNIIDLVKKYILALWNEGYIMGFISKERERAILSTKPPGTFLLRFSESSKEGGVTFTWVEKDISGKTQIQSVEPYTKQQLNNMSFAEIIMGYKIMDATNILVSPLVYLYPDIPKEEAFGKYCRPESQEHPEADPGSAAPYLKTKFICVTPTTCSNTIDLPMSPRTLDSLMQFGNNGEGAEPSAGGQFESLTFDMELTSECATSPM
# The depositor's hits bear a star; i = inactive; ? = inconclusive; / = no result given; + = active, no number. The list is not random: actives were taken first. Their share in the collection is about 2.8%.
SMILES,p53 PUMA act,Myc binder,NFkB SMM,mut p53 SMM,STAT3 SMM
CC1(C)CC[C@]2(C(=O)O)CC[C@]3(C)C(=CCC4[C@@]5(C)CC[C@H](O[C@@H]6OC[C@H](O)[C@H](O)[C@H]6O)[C@@](C)(CO)C5CC[C@]43C)C2C1 (some centres not stated),-38.0,i,+,i,i
C[C@H]1CCCCO[C@H](CN(C)C(=O)c2ccccc2)[C@@H](C)CN([C@@H](C)CO)C(=O)c2cc(NC(=O)Nc3ccc4c(c3)OCO4)ccc2O1,-24.5,i,i,+,i
O=C1C(=O)N(CCCn2ccnc2)C(c2cccs2)C1C(=O)c1cc2ccccc2o1 (configuration not stated),4.7,/,/,/,/
Cc1[nH]c2ccccc2c1C(=O)CSc1nnc2ccccn12,94.9*,/,/,/,/
O=C(OCc1cccc([N+](=O)[O-])c1)c1ccc(NC(=O)c2ccco2)cc1,69.6*,i,i,i,i
O=C(COc1ccc(I)cc1)Nc1ccc(O)cc1C(=O)O,0.9,i,i,i,i
COc1ccc(NC(=O)Cn2cnc3sc(-c4ccccc4)cc3c2=O)cc1,-23.5,/,/,/,/
Cc1c(NC(=O)CSc2nc3cc(C(=O)N4CCCC4)ccc3s2)c(=O)n(-c2ccccc2)n1C,-8.5,/,/,/,/
C[C@@H]1CN([C@@H](C)CO)C(=O)c2cc(NS(C)(=O)=O)ccc2O[C@@H](C)CCCCO[C@@H]1CN(C)C(=O)CCC(F)(F)F,5.1,+,i,i,i
C[C@H](CO)N1C[C@H](C)[C@H](CN(C)Cc2ccc(C(F)(F)F)cc2)OCCCC[C@H](C)Oc2ccc(NC(=O)Nc3ccccc3)cc2C1=O,-72.5,/,/,/,/
O=C(O)c1ccccc1Nc1nc(N2CCOCC2)nc(N2CCOCC2)n1,55.8*,i,i,i,i
COC(=O)c1ccccc1NC(=O)C(C)Oc1ccccc1 (configuration not stated),5.5,i,i,i,i
CC1=CCC(C(=O)O)C(C(=O)Nc2ccc(OC(F)(F)F)cc2)C1 (configuration not stated),-11.4,/,/,/,/
O=C(CCN1C(=O)c2ccccc2C1=O)Oc1c(-c2ccccc2)oc2ccccc2c1=O,53.9*,/,/,/,/
CCOC(=O)c1sc(N2C(=O)C(=O)C(C(=O)c3ccc(OC)c(C)c3)C2c2ccco2)nc1C (configuration not stated),1.4,/,/,/,/
C[C@H]1CCCCO[C@H](CN(C)C(=O)CCC(F)(F)F)[C@@H](C)CN([C@@H](C)CO)C(=O)c2cc(NS(C)(=O)=O)ccc2O1,17.3,+,+,i,i
C[C@@H]1CCCCO[C@@H](CN(C)Cc2ccc(C(=O)O)cc2)[C@H](C)CN([C@H](C)CO)C(=O)c2cc(NC(=O)Nc3ccc(C(F)(F)F)cc3)ccc2O1,/,i,+,i,i
CCOc1ccc(OCC(=O)Nc2ccc(C)cc2[N+](=O)[O-])cc1,32.3,/,/,/,/
Cc1ccc2oc(-c3cccc(NC(=O)COc4ccc(Cl)cc4)c3C)nc2c1,65.8*,/,/,/,/
N#Cc1cc(C#N)c(SCCN2CCOCC2)nc1N,11.7,i,i,+,i
N#Cc1c(C(F)(F)F)cc(-c2ccc(Br)cc2)nc1SCCC(=O)O,-26.4,+,+,i,i
Cn1c(SCC(=O)Nc2c(F)cc(F)cc2Br)nnc1-c1ccco1,8.3,i,i,i,i
COc1ccc(S(=O)(=O)N(C)CC(N)=O)cc1,-8.7,/,/,/,/
O=C(NCc1n[nH]c(=O)c2ccccc12)c1cc2ccccc2oc1=O,-4.0,i,i,i,i
CC(O)c1cc(-c2ccc(Cl)cc2Cl)no1 (configuration not stated),112.9*,/,/,/,/
SMILES,p53 PUMA act,Myc binder,NFkB SMM,mut p53 SMM,STAT3 SMM
C[C@@H]1O[C@@H](O[C@H]2[C@@H](O)[C@@H](C)O[C@@H](O[C@H]3[C@H](O)[C@@H](O)[C@H](O[C@H]4CC[C@@]5(C)C(CC[C@]6(C)C5C=CC5=C7CC(C)(C)CC[C@]7(CO)CC[C@]56C)[C@]4(C)CO)O[C@@H]3CO)[C@@H]2O[C@@H]2O[C@H](CO)[C@@H](O)[C@H](O)[C@H]2O)[C@H](O)[C@H](O)[C@H]1O (some centres not stated),0.0,+,+,i,i
Cc1cc(NC(=O)CSc2nnc(-c3ccccc3Cl)n2C)ccc1Br,5.4,/,/,/,/
CC1(C)C=Cc2cc3ccc(=O)oc3cc2O1,58.4*,/,/,/,/
COc1ccc(OC)c(NC(=O)CSc2nc3sc4c(c3c(=O)n2-c2ccccc2)CCCC4)c1,7.9,/,/,/,/
C=C1CC[C@@]2(OC1)O[C@H]1CC3[C@@H]4CC=C5C[C@H](O[C@@H]6OC[C@H](O)[C@H](O)[C@H]6O[C@@H]6O[C@@H](C)[C@H](O)[C@@H](O)[C@H]6O)C[C@@H](O)[C@]5(C)C4CC[C@]3(C)[C@H]1[C@@H]2C (some centres not stated),-13.7,+,+,i,i
CCc1ccc(OCCSc2nc(C)cc(=O)[nH]2)cc1,58.8*,/,/,/,/
O=C(COc1cccc2ccccc12)Nc1cccc(C(=O)O)c1,-8.2,/,/,/,/
Cc1sc2ncnc(SCC(=O)C(C)(C)C)c2c1C,59.9*,/,/,/,/
NNC(=O)CCn1c(-c2ccccc2)c(-c2ccccc2)c2ccccc21,-6.0,/,/,/,/
CC1OC(O[C@H]2CC[C@@]3(C)C(CC[C@]4(C)C3CC=C3C5CC(C)(C)CC[C@]5(C(=O)OC5OC(CO)C(OC6OC(CO)C(O)C(O)C6O)C(O)C5O)CC[C@]34C)C2(C)C)C(O)C(O)C1OC1OCC(O)(COC2OCC(O)C(OC3OCC(OC4OCC(O)(CO)C4O)C(O)C3O)C2O)C1O (some centres not stated),5.9,i,i,i,i
C[C@@H]1CN([C@H](C)CO)C(=O)c2cc(NC(=O)Nc3ccc4c(c3)OCO4)ccc2O[C@@H](C)CCCCO[C@@H]1CN(C)C(=O)c1ccccc1,1.1,i,i,i,i
CC(C)NC(=O)Nc1ccc2c(c1)C(=O)N([C@@H](C)CO)C[C@@H](C)[C@H](CN(C)Cc1ccccc1)OCCCC[C@H](C)O2,7.4,+,+,i,i
O=C1N(Cc2ccccc2)Cc2ccccc2C[C@@]12N=C(c1ccc(OCCCO)cc1)O[C@H]2c1ccccc1,/,i,+,+,i
COc1ccc(C(=O)O)cc1S(=O)(=O)NCc1ccccc1,-1.2,i,i,i,i
CCc1ccc(OCC(=O)Nc2ccc(C)cc2[N+](=O)[O-])cc1,66.2*,/,/,/,/
COc1ccc(OCC(=O)Nc2ccc3oc(-c4cccc(Br)c4)nc3c2)cc1,43.3,/,/,/,/
COc1ccc(S(=O)(=O)N(C)CCc2ccccn2)cc1,-7.7,+,+,i,+
S=C1NC2=C(C(c3ccccc3)N1)N1CCC2CC1 (configuration not stated),-13.8,/,/,/,/
C[C@H](CO)N1C[C@H](C)[C@@H](CN(C)C(=O)Nc2cccc3ccccc23)OCCCC[C@H](C)Oc2ccc(NC(=O)c3ccncc3)cc2C1=O,-18.9,+,+,i,i
C/C=C(\C)C(=O)O[C@H]1[C@H](OC(C)=O)[C@@]2(CO)C(CC1(C)C)C1=CCC3[C@@]4(C)CC[C@H](O[C@@H]5O[C@H](C(=O)O)[C@@H](O)[C@H](O[C@@H]6O[C@H](CO)[C@H](O)[C@H](O)[C@H]6O[C@@H]6O[C@@H](C)[C@H](O)[C@@H](O)[C@H]6O)[C@H]5O[C@@H]5O[C@H](CO)[C@@H](O)[C@H](O)[C@H]5O)C(C)(C)C4CC[C@@]3(C)[C@]1(C)C[C@H]2O (some centres not stated),-81.9,i,+,i,i
CC(=O)c1ccc(NC(=O)CNS(=O)(=O)c2cccc(Cl)c2)cc1,68.1*,/,/,/,/
Cc1ccc(S(=O)(=O)NC(C)C(=O)Nc2c(F)cccc2F)cc1 (configuration not stated),-8.7,/,/,/,/
CCC(=O)NC(c1c(C)[nH]n(-c2ccccc2)c1=O)(C(F)(F)F)C(F)(F)F,-6.4,/,/,/,/
COC(=O)C(C)Sc1nnc2c3ccccc3n(Cc3ccccc3)c2n1 (configuration not stated),-1.5,i,i,i,i
COCCNc1ncnc2c1oc1ccccc12,4.4,i,i,i,i
